Many of the other results were omitted from the sample, so hits are more common in it than they were.
Tg IFNy HTS: inhibitors of Toxoplasma gondii growth with IFN-gamma | Toxoplasma gondii growth in IFN-gamma-treated host cells; stronger effect = lower value | activity change, negative = inhibition, % (no concentration beside the values) | actives 3.8% (n = 69,000); in the data active means activity change below about -70%, passing the limit was not always enough;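 further: host cells are HeLa cells infected with Toxoplasma gondii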
Large screens that a line does not name were inactive; ! = not active in a repeat.

CCS(=O)(=O)N1CCOC2(CCCN(c3ccccn3)C2)C1 (configuration not stated)	none
O=C(CN1C(=O)CCc2cc(S(=O)(=O)N3CCCCC3)ccc21)NC1CCCCC1	none
O=C(NCCc1csc(-c2ccc(Cl)cc2)n1)c1ccccc1C(F)(F)F	none
CCCCc1cc(C)c2[nH]c(=O)cc(C)c2c1	Tg IFNy HTS -88
CO[C@H]1CN(C)C(=O)c2cc(NC(=O)c3nc4ccccc4s3)ccc2OC[C@@H](C)NC[C@H]1C	none
Cc1nc(SCc2c(Cl)cccc2Cl)[nH]c(=O)c1CN1CCCCC1	none
CC1=NC2(CCC(C(=O)NCc3ccc(F)cc3)CC2)C(=O)N1CC1CC1 (configuration not stated)	none
Cc1nc2sc(C(=O)c3ccc(Br)cc3)c(N)c2c(C)c1C	Tg IFNy HTS -95
COc1ccc2c3c([nH]c2c1)C1(NCC3)C(=O)Nc2ccc(Br)cc21 (configuration not stated)	none
COCCC(=O)N1CCCC2(CCCN2Cc2ccc(-c3ccccc3)cc2)C1 (configuration not stated)	none
C[C@H]1CCCCO[C@@H](CN(C)C(=O)C2CCCCC2)[C@@H](C)CN([C@@H](C)CO)C(=O)c2cc(NS(=O)(=O)c3ccccc3)ccc2O1	none
CCc1cc(-c2cccc(NC(C)=O)c2)nc(N2CCOCC2)n1	none
Cc1ccc(NC(=O)N2CCC(c3nc(C(=O)N(C)C)c(C)o3)CC2)cc1F	none
CC(C)N1CC2(CCN(Cc3cccnc3)CC2)CC1COCC1CC1 (configuration not stated)	none
CN(CCc1ccccn1)C(=O)c1cc(COc2ccccc2)[nH]n1	none
CN1C(=O)CCc2cc(NS(=O)(=O)Cc3cccc(Cl)c3)ccc21	none
COC(=O)c1ccc(C(=O)N2CCC(C(=O)c3ccnn3C)CC2)s1	none
Cc1cc(C)n(-c2ncnc3sc(-c4ccccc4)cc23)n1	Tg IFNy HTS -94.4
CCOc1ccc2nc(NS(=O)(=O)c3ccc(NC(C)=O)cc3)sc2c1	none
CC(C)c1ccc(S(=O)(=O)N2CCC3(CC2)NCCN=C3NCc2ccc3c(c2)OCO3)cc1	none
CCN(CC)c1ncnc2c1cnn2CC(=O)NCc1cc(F)cc(F)c1	none
Cn1cc(CN2CCC(C(O)(c3ccccc3)c3ccccc3)CC2)cn1	none
O=C(Cn1ncc2c(N3CCCC3)ncnc21)NCc1ccc(F)cc1	none
Cc1cc(C(=O)Nc2ccc(-c3nc(Cn4cccn4)c(C)o3)cc2)no1	Tg IFNy HTS -93
Cc1ccc(NC(=O)CN2CCN(Cc3ccccc3)CC2)cc1Cl	none
CCn1ncnc1CN1CCCC(c2n[nH]c(=O)n2-c2ccccc2)C1 (configuration not stated)	none
O=C(CCCN1CCN(c2ccccn2)CC1)c1ccc(F)cc1	none
C=C[C@H]1CN2CC[C@H]1C[C@@H]2[C@@H](O)c1ccnc2ccc(OC)cc12	Tg IFNy HTS -88.2!
COc1cc(CNc2nc(-c3nnc(-c4ccc(C)cc4)o3)nc3ccccc23)cc(OC)c1OC	none
COc1ccc(-c2ccc(S(C)(=O)=O)cc2)nn1	none
CCn1c(C)nc2cc(S(=O)(=O)N(C)C)ccc21	none
CCN(CC)C(=O)Cn1nc2c(C)cc3ccc(OC)cc3n2c1=O	none
C=C(C)COc1ccccc1C(=O)NCCc1nc2c(C)cccc2[nH]1	none
c1ccc2c(c1)CCC(N1CCN(Cc3cc4n(n3)CCNC4)CC1)C2 (configuration not stated)	none
CSCc1ccc(C(=O)NCCn2ncc3ccccc3c2=O)o1	none
Cc1cc(C)c(NC(=O)C(=O)NCCc2sc(-c3ccccc3)nc2C)c(C)c1	none
Cc1cc(-c2ccccc2CO)ccc1NC(=O)c1cccnc1	none
Cc1cccc(NC(=S)NC(=O)C(C)(C)C)c1	none
c1csc(-c2nnc(Cc3ccncc3)c3ccccc23)c1	Tg IFNy HTS -90.9
CNc1cc(C2CCCNC2)nc(CN(C)C(=O)Cc2cccc(F)c2)n1 (configuration not stated)	none
S=C(CCC(=S)Nc1ccc(Cl)cc1)Nc1ccc(Cl)cc1	none
c1csc(-c2nc(N3CCOCC3)nc3c2CCCC3)c1	none
Cc1ccc(NC(=O)Cn2c(=O)cc(-c3nc(C)no3)c3ccccc32)c(F)c1	none
CC(C)CN1C(=O)N(C)C2(CCN(CC(C)Cc3ccc4c(c3)OCO4)CC2)C1=O (configuration not stated)	none
CN(C)C(=O)N1CCC2(CC1)CC(CC(=O)Nc1cccnc1)c1ccccc1O2 (configuration not stated)	Tg IFNy HTS -112.7
COc1ccccc1-c1nnc(CC(=O)O)o1	none
Cc1ccc(S(=O)(=O)Nc2ccc3c(c2)C(=O)N([C@H](C)CO)C[C@H](C)[C@H](CN(C)S(=O)(=O)c2cccs2)OCCCC[C@H](C)O3)cc1	Tg IFNy HTS -121
COc1ccc(-c2nc(NC3CCCCC3)c3ccccc3n2)cc1	none
COc1ccc(OC)c(S(=O)(=O)Oc2ccccn2)c1	none
Cc1ccoc1C(=O)N1CC[C@@H]2CN(Cc3cccnc3)CCO[C@H]2C1	none
O=C(/C=C/c1cccc(S(=O)(=O)Nc2ccccc2)c1)NO	Tg IFNy HTS -71
O=c1cc(Nc2ccc(OC(F)(F)F)cc2)c2ccccc2o1	Tg IFNy HTS -101.5
Cc1ccc(C2c3[nH]c4ccccc4c3CCN2C(=O)c2ccccc2F)cc1 (configuration not stated)	Tg IFNy HTS -130
CC(C)(C)c1cc(CN2CCc3[nH]cnc3C2c2ccccn2)[nH]n1 (configuration not stated)	none
O=C(c1ccccc1)N1CCC2(CC(Oc3cccnc3)CO2)C1 (configuration not stated)	none
CN(Cc1n[nH]c2c1CCC2)c1cc(NC2CC2)nc(N)n1	none
CCCN(CCC)CCCNC(=O)C1=C(C)C(=O)OC12CCN(Cc1ccccc1)CC2	none
CCOc1ccc(Cc2nccc3cc(OCC)c(OCC)cc23)cc1OCC	Tg IFNy HTS -83
CC(=O)NC1(c2ccccc2F)CCN(Cc2cn[nH]c2-c2cccs2)CC1	none
Cc1oc(-c2cccc(C(F)(F)F)c2)nc1CN1CCCC(C(N)=O)C1 (configuration not stated)	none
CCN(CC)C(=O)c1cc(=O)n(CC(=O)Nc2cc(F)ccc2F)c2ccccc12	none
O=C(Nc1c(C(=O)N2CCN(c3ccccn3)CC2)[nH]c2ccccc12)c1ccc(Cl)cc1	none
CCOc1cc2c(cc1CN(CCN1CCOCC1)Cc1cccnc1)OC(C)C2 (configuration not stated)	none
Cc1noc(C)c1NC(=O)Nc1ccc2c(c1)C(=O)N([C@H](C)CO)C[C@@H](C)[C@@H](CN(C)S(=O)(=O)c1cccs1)OCCCC[C@H](C)O2	none
Cc1oc(-c2ccccc2)nc1Cn1nnc(-c2nc(-c3cccc(F)c3)no2)c1C	none
C[C@@H]1CCCCO[C@@H](CN(C)Cc2ccc(Cl)c(Cl)c2)[C@@H](C)CN([C@@H](C)CO)C(=O)c2cc(NS(=O)(=O)c3cccs3)ccc2O1	none
COc1ccccc1CC(=O)N1CCCC1c1cc2nc(C)cc(C(F)(F)F)n2n1 (configuration not stated)	none
COc1ccc(-c2cc(NC(C)C)ncn2)cn1	none
COc1ccc(C2(NC(=O)c3cnc(N4CCOCC4)nc3)CCCC2)cc1	Tg IFNy HTS -80
CCc1nn(C)c(Cl)c1CN1CCC(c2nn(C)c(=O)n2CC)CC1	none

Screening results: PubChem, Broad Institute
